# Measurements reported in article PMC7862700, “An all-to-all approach to the identification of sequence-specific readers for epigenetic DNA modifications on cytosine”.
# Tests used:
# Assay in all cases: DAPPL (digital affinity profiling via proximity ligation, sequencing); 10 mM Tris-HCl pH 7.5, 50 mM NaCl, 1 mM DTT, 4% glycerol, room temperature, 30 min; GST-TFs on glutathione beads, 16-mer random dsDNA library, 0.1% formaldehyde crosslink after washing; high values mean tight binding
# FLI1 = target: T1, FLI1 (Homo sapiens, UniProt Q01543 1-452); conditions: protein: recombinant; tags: N-terminal GST; dsDNA, one strand shown
# T1 sequence: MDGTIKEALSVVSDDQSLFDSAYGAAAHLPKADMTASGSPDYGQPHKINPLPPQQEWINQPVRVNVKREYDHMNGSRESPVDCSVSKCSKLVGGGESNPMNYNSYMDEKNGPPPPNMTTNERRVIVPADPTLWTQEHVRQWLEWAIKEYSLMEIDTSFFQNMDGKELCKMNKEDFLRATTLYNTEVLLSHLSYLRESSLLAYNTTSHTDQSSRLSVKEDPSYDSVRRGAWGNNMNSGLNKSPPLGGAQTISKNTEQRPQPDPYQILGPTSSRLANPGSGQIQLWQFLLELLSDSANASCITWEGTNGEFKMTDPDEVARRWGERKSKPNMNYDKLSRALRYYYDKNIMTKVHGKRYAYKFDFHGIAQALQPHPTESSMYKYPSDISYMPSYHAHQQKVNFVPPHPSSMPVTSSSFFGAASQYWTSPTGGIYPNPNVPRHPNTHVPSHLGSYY
# Method in brief: (§1)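 GST fusions of human transcription factors were expressed in yeast and captured with glutathione beads. Once given DNA barcodes and pooled alongside a tag-only sample, they were incubated for 30 min at room temperature with 200 nmole of a random double-stranded 16-mer DNA library in Tris/NaCl/DTT/glycerol buffer, then washed, crosslinked (0.1% formaldehyde), proximity-ligated, PCR-amplified and sequenced on an Illumina NextSeq500. The binding signal of each hexamer is its read frequency for a factor divided by its frequency for the tag-only sample.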
# ELK1 = target: T2, ELK1 (Homo sapiens, UniProt P19419 1-428); conditions: protein: recombinant; tags: N-terminal GST; dsDNA, one strand shown
# T2 sequence: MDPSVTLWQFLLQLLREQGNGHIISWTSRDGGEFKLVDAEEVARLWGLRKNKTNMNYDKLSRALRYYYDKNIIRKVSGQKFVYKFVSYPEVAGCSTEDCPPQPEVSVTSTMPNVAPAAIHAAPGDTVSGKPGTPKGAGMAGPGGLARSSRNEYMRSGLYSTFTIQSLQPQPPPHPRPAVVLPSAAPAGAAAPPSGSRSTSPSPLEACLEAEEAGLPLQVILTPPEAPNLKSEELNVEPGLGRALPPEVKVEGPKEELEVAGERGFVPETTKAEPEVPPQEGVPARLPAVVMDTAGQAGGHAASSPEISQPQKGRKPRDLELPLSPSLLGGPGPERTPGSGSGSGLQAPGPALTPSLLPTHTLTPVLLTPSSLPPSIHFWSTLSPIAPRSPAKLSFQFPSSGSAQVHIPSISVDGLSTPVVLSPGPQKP
# Method in brief: as §1
# GABPA = target: T3, GABPA (Homo sapiens, UniProt Q06546 1-454); conditions: protein: recombinant; tags: N-terminal GST; dsDNA, one strand shown
# T3 sequence: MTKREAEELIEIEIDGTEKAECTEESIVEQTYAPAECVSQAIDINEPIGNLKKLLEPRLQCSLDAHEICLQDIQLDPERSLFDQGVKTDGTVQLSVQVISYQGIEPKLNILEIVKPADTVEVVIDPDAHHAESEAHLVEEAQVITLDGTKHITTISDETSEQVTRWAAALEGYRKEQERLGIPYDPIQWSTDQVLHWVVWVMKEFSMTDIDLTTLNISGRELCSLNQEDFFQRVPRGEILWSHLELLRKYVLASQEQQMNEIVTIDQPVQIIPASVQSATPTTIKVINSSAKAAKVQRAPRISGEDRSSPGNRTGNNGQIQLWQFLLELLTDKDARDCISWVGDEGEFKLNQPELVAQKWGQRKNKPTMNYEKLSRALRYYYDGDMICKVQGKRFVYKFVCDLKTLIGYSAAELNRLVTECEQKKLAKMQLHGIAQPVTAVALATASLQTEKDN
# Method in brief: as §1
# ERG = target: T4, ERG (Homo sapiens, UniProt P11308 1-479); conditions: protein: recombinant; tags: N-terminal GST; dsDNA, one strand shown
# T4 sequence: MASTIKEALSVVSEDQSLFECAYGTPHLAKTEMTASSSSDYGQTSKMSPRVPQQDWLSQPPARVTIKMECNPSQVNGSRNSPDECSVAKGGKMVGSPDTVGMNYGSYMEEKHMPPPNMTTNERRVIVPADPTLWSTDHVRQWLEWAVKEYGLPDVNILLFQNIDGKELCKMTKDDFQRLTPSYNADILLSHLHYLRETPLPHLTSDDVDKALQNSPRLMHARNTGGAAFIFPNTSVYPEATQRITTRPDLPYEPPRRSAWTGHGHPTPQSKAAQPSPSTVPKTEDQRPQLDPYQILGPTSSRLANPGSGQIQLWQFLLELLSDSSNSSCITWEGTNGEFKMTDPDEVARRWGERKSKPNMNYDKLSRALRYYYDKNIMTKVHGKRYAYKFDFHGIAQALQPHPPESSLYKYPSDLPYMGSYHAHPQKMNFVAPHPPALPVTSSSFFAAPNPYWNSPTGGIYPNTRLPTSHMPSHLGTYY
# Method in brief: as §1
# ELF1 = ELF1 (Homo sapiens, UniProt P32519 1-619); conditions: protein: recombinant; tags: N-terminal GST; dsDNA, one strand shown
# Method in brief: as §1
# EHF = target: T5, EHF (Homo sapiens, UniProt Q9NZC4 1-300); conditions: protein: recombinant; tags: N-terminal GST; dsDNA, one strand shown
# T5 sequence: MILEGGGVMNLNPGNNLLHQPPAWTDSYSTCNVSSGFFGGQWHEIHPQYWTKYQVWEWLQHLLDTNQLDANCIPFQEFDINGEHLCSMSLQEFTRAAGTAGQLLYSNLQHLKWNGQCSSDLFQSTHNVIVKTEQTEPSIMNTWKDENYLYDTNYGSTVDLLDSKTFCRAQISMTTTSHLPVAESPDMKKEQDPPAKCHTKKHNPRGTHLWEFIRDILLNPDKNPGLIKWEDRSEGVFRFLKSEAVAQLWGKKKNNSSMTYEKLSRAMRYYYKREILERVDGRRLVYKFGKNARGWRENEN
# Method in brief: as §1
# SPI1 = SPI1 (Homo sapiens, UniProt P17947 1-270); conditions: protein: recombinant; tags: N-terminal GST; dsDNA, one strand shown
# Method in brief: as §1
# SPIB = SPIB (Homo sapiens, UniProt Q01892 1-262); conditions: protein: recombinant; tags: N-terminal GST; dsDNA, one strand shown
# Method in brief: as §1
# ELK3 = target: T6, ELK3 (Homo sapiens, UniProt P41970 1-407); conditions: protein: recombinant; tags: N-terminal GST; dsDNA, one strand shown
# T6 sequence: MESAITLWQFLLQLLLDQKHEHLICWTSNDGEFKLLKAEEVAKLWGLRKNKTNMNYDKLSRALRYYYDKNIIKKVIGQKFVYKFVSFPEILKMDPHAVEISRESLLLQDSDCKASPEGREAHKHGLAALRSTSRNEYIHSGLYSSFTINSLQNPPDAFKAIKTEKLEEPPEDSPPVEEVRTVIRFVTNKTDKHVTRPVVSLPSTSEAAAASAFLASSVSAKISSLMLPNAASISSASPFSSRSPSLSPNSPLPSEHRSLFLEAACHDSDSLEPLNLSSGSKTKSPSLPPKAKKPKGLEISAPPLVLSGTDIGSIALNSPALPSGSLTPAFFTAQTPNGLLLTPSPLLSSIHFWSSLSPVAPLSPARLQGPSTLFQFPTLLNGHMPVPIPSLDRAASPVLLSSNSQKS
# Method in brief: as §1
# FEV = target: T7, FEV (Homo sapiens, UniProt Q99581 1-238); conditions: protein: recombinant; tags: N-terminal GST; dsDNA, one strand shown
# T7 sequence: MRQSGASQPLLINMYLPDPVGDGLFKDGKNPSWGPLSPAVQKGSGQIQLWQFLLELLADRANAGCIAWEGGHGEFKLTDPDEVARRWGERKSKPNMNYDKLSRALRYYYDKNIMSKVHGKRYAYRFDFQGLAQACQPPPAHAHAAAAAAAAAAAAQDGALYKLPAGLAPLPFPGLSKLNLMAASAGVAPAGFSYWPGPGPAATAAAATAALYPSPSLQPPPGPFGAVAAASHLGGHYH
# Method in brief: as §1
# ETV5 = ETV5 (Homo sapiens, UniProt P41161 1-510); conditions: protein: recombinant; tags: N-terminal GST; dsDNA, one strand shown
# Method in brief: as §1
# HSF1 = HSF1 (Homo sapiens, UniProt Q00613 1-529); conditions: protein: recombinant; tags: N-terminal GST; chain copies: 3; dsDNA, one strand shown
# Method in brief: as §1
# SPIC = target: T8, SPIC (Homo sapiens, UniProt Q8N5J4 1-248); conditions: protein: recombinant; tags: N-terminal GST; dsDNA, one strand shown
# T8 sequence: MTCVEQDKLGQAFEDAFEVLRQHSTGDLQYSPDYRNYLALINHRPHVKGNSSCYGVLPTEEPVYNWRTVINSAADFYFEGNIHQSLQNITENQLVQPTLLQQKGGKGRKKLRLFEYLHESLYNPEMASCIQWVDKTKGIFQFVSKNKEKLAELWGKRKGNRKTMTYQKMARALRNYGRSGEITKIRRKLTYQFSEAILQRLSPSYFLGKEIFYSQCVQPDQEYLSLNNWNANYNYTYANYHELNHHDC
# Method in brief: as §1
# ELF4 = ELF4 (Homo sapiens, UniProt Q99607 1-663); conditions: protein: recombinant; tags: N-terminal GST; dsDNA, one strand shown
# Method in brief: as §1
# ELK4 = target: T9, ELK4 (Homo sapiens, UniProt P28324-2 1-405); conditions: protein: recombinant; tags: N-terminal GST; dsDNA, one strand shown
# T9 sequence: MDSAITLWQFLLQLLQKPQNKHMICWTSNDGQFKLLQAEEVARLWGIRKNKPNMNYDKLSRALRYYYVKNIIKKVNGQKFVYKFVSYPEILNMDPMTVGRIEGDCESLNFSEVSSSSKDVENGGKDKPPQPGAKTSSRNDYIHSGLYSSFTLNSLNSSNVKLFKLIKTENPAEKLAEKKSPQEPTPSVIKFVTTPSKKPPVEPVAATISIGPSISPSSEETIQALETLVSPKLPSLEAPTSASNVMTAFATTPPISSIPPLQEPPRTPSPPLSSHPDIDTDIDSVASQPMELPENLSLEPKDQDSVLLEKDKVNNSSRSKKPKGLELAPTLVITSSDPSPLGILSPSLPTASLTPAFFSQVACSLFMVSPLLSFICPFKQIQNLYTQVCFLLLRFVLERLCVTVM
# Method in brief: as §1
# ETV2 = target: T10, ETV2 (Homo sapiens, UniProt O00321 1-342); conditions: protein: recombinant; tags: N-terminal GST; dsDNA, one strand shown
# T10 sequence: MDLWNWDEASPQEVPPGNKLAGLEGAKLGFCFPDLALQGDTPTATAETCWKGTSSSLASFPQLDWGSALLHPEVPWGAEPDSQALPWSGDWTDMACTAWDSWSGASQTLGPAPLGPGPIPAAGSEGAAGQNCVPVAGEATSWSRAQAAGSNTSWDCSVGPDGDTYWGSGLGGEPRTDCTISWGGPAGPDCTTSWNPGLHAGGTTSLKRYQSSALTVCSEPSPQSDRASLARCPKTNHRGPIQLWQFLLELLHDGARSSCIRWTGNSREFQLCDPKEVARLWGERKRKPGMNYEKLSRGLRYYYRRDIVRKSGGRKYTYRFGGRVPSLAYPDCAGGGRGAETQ
# Method in brief: as §1
# ELF3 = target: T11, ELF3 (Homo sapiens, UniProt P78545 1-371); conditions: protein: recombinant; tags: N-terminal GST; dsDNA, one strand shown
# T11 sequence: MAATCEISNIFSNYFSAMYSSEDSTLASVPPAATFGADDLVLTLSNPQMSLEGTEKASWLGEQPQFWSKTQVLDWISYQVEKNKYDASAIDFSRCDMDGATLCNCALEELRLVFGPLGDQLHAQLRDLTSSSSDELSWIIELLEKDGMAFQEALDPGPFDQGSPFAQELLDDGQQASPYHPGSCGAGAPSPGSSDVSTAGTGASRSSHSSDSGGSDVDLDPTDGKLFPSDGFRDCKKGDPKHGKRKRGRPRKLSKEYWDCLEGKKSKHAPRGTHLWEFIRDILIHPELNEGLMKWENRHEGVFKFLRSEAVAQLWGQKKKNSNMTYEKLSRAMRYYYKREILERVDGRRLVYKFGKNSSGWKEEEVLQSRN
# Method in brief: as §1
# CRX = CRX (Homo sapiens, UniProt O43186 1-299); conditions: protein: recombinant; tags: N-terminal GST; dsDNA, one strand shown
# Method in brief: as §1
# ETV1 = ETV1 (Homo sapiens, UniProt P50549 1-477); conditions: protein: recombinant; tags: N-terminal GST; dsDNA, one strand shown
# Method in brief: as §1
# Chain of ELF4 (Q99607 whole entry): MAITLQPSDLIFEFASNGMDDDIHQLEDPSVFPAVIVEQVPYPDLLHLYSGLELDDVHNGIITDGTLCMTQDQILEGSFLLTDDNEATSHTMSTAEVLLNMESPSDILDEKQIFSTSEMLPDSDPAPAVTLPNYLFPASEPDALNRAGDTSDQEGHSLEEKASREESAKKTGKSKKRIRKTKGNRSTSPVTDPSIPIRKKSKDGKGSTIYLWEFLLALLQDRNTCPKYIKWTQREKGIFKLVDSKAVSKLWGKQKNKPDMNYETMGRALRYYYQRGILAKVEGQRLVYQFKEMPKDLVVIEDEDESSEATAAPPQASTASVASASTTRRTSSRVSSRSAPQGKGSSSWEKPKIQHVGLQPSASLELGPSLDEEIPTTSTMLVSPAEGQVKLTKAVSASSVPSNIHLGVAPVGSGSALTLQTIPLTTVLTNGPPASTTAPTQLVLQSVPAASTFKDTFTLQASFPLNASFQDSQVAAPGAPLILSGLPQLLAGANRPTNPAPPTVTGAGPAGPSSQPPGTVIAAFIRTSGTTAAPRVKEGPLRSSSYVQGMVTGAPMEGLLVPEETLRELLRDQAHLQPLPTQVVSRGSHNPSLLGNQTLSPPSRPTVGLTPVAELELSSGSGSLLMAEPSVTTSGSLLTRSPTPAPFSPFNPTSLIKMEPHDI
# Chain of CRX (O43186 whole entry): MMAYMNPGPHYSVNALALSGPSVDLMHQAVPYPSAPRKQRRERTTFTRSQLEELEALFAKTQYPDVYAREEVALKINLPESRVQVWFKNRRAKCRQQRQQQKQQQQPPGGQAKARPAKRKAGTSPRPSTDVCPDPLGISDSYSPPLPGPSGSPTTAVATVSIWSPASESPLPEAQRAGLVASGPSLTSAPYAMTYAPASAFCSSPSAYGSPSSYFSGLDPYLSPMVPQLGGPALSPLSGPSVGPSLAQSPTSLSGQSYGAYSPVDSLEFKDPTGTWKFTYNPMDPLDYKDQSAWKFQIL
# Chain of ELF1 (P32519 whole entry): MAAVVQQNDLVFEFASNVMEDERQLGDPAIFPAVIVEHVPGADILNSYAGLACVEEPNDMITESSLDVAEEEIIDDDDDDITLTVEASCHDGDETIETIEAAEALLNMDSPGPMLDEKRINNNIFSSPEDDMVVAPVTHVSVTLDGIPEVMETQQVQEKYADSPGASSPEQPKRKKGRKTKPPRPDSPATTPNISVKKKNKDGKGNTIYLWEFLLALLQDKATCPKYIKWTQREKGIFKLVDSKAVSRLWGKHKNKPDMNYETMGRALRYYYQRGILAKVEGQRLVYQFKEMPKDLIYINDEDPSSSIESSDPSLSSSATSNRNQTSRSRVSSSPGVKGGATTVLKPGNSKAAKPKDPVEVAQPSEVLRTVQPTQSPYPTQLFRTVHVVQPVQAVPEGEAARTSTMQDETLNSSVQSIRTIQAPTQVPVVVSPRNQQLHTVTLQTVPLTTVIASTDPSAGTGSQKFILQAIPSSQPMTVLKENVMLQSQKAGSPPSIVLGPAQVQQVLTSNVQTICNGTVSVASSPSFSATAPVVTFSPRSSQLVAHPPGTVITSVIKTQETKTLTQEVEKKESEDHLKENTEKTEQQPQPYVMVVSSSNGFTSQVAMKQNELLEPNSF
# Chain of ETV1 (P50549 whole entry): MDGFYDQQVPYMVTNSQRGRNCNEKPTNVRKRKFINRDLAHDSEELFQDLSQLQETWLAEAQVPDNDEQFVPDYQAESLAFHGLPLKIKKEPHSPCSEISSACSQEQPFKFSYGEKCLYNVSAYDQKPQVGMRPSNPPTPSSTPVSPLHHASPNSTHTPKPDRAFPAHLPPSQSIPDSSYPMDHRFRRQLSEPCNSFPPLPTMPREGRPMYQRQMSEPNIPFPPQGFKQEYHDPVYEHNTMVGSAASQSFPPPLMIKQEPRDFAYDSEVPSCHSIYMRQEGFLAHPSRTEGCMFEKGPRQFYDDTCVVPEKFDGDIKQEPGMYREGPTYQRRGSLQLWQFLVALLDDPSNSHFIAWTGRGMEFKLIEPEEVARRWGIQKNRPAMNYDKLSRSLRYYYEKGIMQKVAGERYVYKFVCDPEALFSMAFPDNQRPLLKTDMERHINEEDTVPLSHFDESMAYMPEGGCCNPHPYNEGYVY
# Chain of ETV5 (P41161 whole entry): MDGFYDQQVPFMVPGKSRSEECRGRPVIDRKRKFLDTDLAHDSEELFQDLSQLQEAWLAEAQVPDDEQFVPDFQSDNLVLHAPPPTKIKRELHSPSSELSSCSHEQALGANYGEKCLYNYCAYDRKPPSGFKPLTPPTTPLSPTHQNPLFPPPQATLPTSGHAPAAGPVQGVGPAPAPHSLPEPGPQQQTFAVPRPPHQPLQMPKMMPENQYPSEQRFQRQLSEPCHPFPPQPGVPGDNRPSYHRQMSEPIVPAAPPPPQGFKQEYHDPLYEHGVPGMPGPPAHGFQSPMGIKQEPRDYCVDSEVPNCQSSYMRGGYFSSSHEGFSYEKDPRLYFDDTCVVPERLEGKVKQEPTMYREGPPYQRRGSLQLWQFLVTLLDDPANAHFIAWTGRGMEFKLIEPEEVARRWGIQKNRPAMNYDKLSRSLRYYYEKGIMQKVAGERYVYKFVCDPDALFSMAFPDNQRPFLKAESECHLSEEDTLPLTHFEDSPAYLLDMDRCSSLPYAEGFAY
# Chain of HSF1 (Q00613 whole entry): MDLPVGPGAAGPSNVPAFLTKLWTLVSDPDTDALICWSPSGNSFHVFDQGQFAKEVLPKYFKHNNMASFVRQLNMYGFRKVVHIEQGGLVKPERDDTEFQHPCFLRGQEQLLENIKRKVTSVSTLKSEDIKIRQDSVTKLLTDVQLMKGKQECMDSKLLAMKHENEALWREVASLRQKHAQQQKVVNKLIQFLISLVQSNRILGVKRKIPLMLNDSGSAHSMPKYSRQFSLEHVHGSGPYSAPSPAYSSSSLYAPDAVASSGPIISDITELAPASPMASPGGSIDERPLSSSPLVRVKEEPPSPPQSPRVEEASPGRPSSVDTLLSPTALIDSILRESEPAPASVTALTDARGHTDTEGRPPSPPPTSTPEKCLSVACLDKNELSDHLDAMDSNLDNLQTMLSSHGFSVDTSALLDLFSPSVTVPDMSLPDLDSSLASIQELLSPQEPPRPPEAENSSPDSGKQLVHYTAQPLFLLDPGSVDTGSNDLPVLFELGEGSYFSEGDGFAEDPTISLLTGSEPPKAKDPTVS
# Chain of SPIB (Q01892 whole entry): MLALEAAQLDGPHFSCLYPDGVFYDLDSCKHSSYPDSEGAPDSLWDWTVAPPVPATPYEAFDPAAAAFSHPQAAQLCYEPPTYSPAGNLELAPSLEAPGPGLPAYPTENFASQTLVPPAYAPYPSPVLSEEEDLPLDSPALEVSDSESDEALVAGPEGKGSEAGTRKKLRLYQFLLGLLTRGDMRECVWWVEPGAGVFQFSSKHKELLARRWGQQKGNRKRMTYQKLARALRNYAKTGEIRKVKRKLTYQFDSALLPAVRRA
sequence,measurement,setting,value
TCCCCG,binding signal,FLI1,"1.15 fold enrichment (6-mer frequency, TF over GST control)"
same,binding signal,ELK1,"1.22 fold enrichment (6-mer frequency, TF over GST control)"
same,binding signal,GABPA,"1.32 fold enrichment (6-mer frequency, TF over GST control)"
same,binding signal,ERG,"1.2 fold enrichment (6-mer frequency, TF over GST control)"
same,binding signal,ELF1,"1.23 fold enrichment (6-mer frequency, TF over GST control)"
same,binding signal,EHF,"1.35 fold enrichment (6-mer frequency, TF over GST control)"
same,binding signal,SPI1,"1.18 fold enrichment (6-mer frequency, TF over GST control)"
same,binding signal,SPIB,"1.13 fold enrichment (6-mer frequency, TF over GST control)"
same,binding signal,ELK3,"1.13 fold enrichment (6-mer frequency, TF over GST control)"
same,binding signal,FEV,"1.17 fold enrichment (6-mer frequency, TF over GST control)"
same,binding signal,ETV5,"1.22 fold enrichment (6-mer frequency, TF over GST control)"
same,binding signal,HSF1,"1.16 fold enrichment (6-mer frequency, TF over GST control)"
same,binding signal,SPIC,"1.04 fold enrichment (6-mer frequency, TF over GST control)"
same,binding signal,ELF4,"1.22 fold enrichment (6-mer frequency, TF over GST control)"
same,binding signal,ELK4,"1.12 fold enrichment (6-mer frequency, TF over GST control)"
same,binding signal,ETV2,"1.26 fold enrichment (6-mer frequency, TF over GST control)"
same,binding signal,ELF3,"1.27 fold enrichment (6-mer frequency, TF over GST control)"
same,binding signal,CRX,"1.21 fold enrichment (6-mer frequency, TF over GST control)"
same,binding signal,ETV1,"1.13 fold enrichment (6-mer frequency, TF over GST control)"
